Assay results: PubChem BioAssay
Results with a measured potency or affinity are listed apart. Inconclusive results are not listed. Calls of active or inactive are those of the source.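 The calls were made as follows, unless noted: active = a fitted half-maximal concentration no higher than twice the top valid tested dose, with signal falling as cells die; inconclusive = flat curve between -70% and -30%, or poor fit; inactive = the rest, including signal rising instead of falling.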

What was measured:
[1] = fungal growth arrest, C. neoformans – Alamar Blue, cherry-picks, dose response (AID 686998;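 active = falling signal with fitted half-maximal potency no higher than twice the top valid tested dose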); settings: Cryptococcus neoformans growth, 24 h; series mostly up to 35 µM
[2] = viability loss in HepG2 hepatoma cells – cell-based, cherry-picks, set 2, cytotoxicity control, dose response (AID 687002;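 active = a dose-response fit showing signal loss, with half-maximal concentration no higher than twice the top tested dose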); settings: ATP luminescence (CellTiter-Glo), 48 h; series mostly up to 26 µM
[3] = viability loss in HeLa cells – cell-based, ATP luminescence, cherry-pick samples, cytotoxicity control, dose response (AID 687004); settings: ATP luminescence (CellTiter-Glo), 48 h; series mostly up to 26 µM;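 also: 0% = neutral control median and -100% = staurosporine 10 µM control median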
[4] = RMG-1 ovarian cancer cell viability loss – cherry-pick, dose response (AID 687029;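 active = signal drop whose fitted half-maximal concentration is at most twice the top valid dose, in every test run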;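 also: cells exposed to compound for 96 hours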); settings: RMG-1 viability, CellTiterGlo ATP luminescence, 96 h; series mostly up to 35 µM
[5] = IOSE-T80 viability loss, PAX8-independent line – cell-based, cherry-pick, selectivity assay for PAX8 inhibitor project, dose response (AID 687032;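 active = fitted half-maximal concentration for viability loss no higher than twice the top valid dose, in every repeat run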;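 also: cells exposed to compound for 96 h before reading; 0% = neutral control wells and -100% = 2 µM mitoxantrone kill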); settings: CellTiterGlo ATP luminescence, 96 h; series mostly up to 35 µM
[6] = CMV-driven luciferase expression suppression in HEK293 – cell-based, luminescence, dry powder, counter-screen for Pax8 inhibitor project, dose response (AID 743020;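 active = signal-lowering compounds whose fitted half-maximal concentration is at or below twice the top tested dose in every run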;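 also: HEK293 cells stably expressing the CMV luciferase reporter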); settings: HEK293 CMV-luciferase reporter, SteadyGlo luminescence, 24 h; series mostly up to 35 µM
[7] = general cell-killing toxicity readout – plate reader, dry powder samples, cytotoxicity control for PAX8 inhibitor project, dose response (AID 743021; call rule not given here); settings: cell line, non-specific cytotoxicity counter-screen; series mostly up to 35 µM
[8] = IGROV1 cell killing – plate reader, dry powder samples, PAX8 inhibitor project, dose response (AID 743043; call rule not given here;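 also: more negative means fewer viable cells or more cytotoxicity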); settings: IGROV1 ovarian cancer cell cytotoxicity; series mostly up to 35 µM
[9] = OVCAR-3 cell viability loss – plate reader, dry powder samples, PAX8 inhibitor project, dose response (AID 743044; call rule not given here); settings: NIH:OVCAR-3 ovarian cancer cell viability; max activity: at 35 µM, active compounds read low unless noted; series mostly up to 50 µM
[10] = toxicity toward immortalized ovarian surface epithelium – cell-based, plate reader, dry powder samples, cytotoxicity control for PAX8 inhibitor project, dose response (AID 743045; call rule not given here;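 also: 0% = neutral control median and -100% = positive control median; more negative values mean more cell killing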); settings: IOSE-T80 ovarian epithelial cells; series mostly up to 35 µM
[11] = OVCAR8 cell viability loss – plate reader, dry powder samples, PAX8 project, dose response (AID 743197; call rule not given here); settings: series mostly up to 35 µM
[12] = C. neoformans lysis by adenylate kinase leakage – AK release luminescence, cherry-picks, dose response (AID 687000;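 active = fitted dose curve reaches 40% lysis signal rise at or below the highest valid concentration tested for that sample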;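 also: luminescent detection of adenylate kinase leaking from lysed yeast; 0% = median neutral control signal and 100% = double that signal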); settings: 4 h, 100% = twice the neutral-control signal; series mostly up to 15 µM

Measured: max activity

CCCC(=O)Nc1ccc2c(c1)C(=O)N(C)C[C@H](OC)[C@@H](C)CN(C(=O)c1cccnc1)[C@@H](C)CO2
inactive: [1] | [2] | [3]

Cc1noc(C)c1S(=O)(=O)Nc1ccc2c(c1)C(=O)N([C@@H](C)CO)C[C@@H](C)[C@@H](CN(C)Cc1ccccc1)OCCCC[C@H](C)O2
inactive: [1] | [2] | [3]

C[C@H]1CN([C@@H](C)CO)S(=O)(=O)c2ccc(Br)cc2O[C@@H]1CN(C)C(=O)CCN1CCCCC1
inactive: [1] | [2] | [3]

Cc1noc(C)c1NC(=O)Nc1ccc2c(c1)C(=O)N([C@@H](C)CO)C[C@H](C)[C@H](CN(C)S(=O)(=O)c1ccc(Cl)cc1)O2
inactive: [1] | [2] | [3]

COc1cccc(S(=O)(=O)N(C)C[C@@H]2OCc3ccccc3-c3ccccc3C(=O)N([C@@H](C)CO)C[C@@H]2C)c1
inactive: [4] | [5] | [6] | [7] | [8] | [9] -40.1% [at 8 µM, active compounds read low] | [10] | [11]

CCOc1ccc(C(=O)NC(=S)Nc2ccccc2N2CCCCC2)cc1[N+](=O)[O-]
inactive: [12] | [2] | [3]

CCCC(=O)Nc1ccc2c(c1)OC[C@H](C)N(Cc1ccccn1)C[C@H](C)[C@H](OC)CN(C)C2=O
inactive: [12] | [2] | [3]
